Laboratory results taken from PubChem BioAssay (NCATS).
Records with an inconclusive call do not appear. Calls of active or inactive are those of the source. The call rests on the fitted dose curve.

Tests used:
[1] = Primary qHTS for inhibitors of SARS-S pseudo-typed particle cell entry (AID 1479145); conditions: SARS-S pseudotyped particle cell entry, luciferase reporter; series mostly up to 57.1 µM; further: nearly all actives have a fitted effect of over 45% in size
[2] = Primary qHTS for Huh7 cytotoxicity: counterscreen for inhibitors of MERS-S pseudotyped particle cell entry (AID 1479147); conditions: cell viability read-out; series mostly up to 57.1 µM
[3] = Primary qHTS for inhibitors of MERS-S pseudo-typed particle cell entry (AID 1479149); conditions: MERS-S pseudotyped particle entry, luciferase; series mostly up to 57.1 µM; further: nearly all actives have a fitted effect of over 60% in size
[4] = Primary qHTS for Vero E6 cytotoxicity: counterscreen for inhibitors of SARS-S pseudo-typed particle cell entry (AID 1479150); conditions: cell viability; series mostly up to 57.1 µM

Measured: Potency

C[C@H]1C[C@H]2[C@@H]3CCC4=CC(=O)C=C[C@]4(C)[C@@]3(Cl)[C@@H](O)C[C@]2(C)[C@@]1(O)C(=O)CO
inactive: all assays above

C=CC[N+]1([C@H]2C[C@H]3[C@@H]4CC[C@H]5C[C@H](OC(C)=O)[C@@H](N6CCCCC6)C[C@]5(C)[C@H]4CC[C@]3(C)[C@H]2OC(=O)CC)CCCCC1
inactive: all assays above

Cc1nc(C2CCCCC2)c(-c2ccc(S(N)(=O)=O)c(F)c2)o1
inactive: all assays above

N#Cc1cc(NC(=O)C(=O)O)c(Cl)c(NC(=O)C(=O)O)c1
inactive: all assays above

CC(C)(C)C(=O)OCOC(=O)[C@@H]1N2C(=O)[C@@H](NC(=O)[C@H](N)c3ccccc3)[C@H]2SC1(C)C
inactive: all assays above

CC1(C)OC[C@@H](COC(=O)CCc2ccc(OC[C@@H](O)CNCCNC(=O)N3CCOCC3)cc2)O1
inactive: all assays above

CN1CCCN=C1COC(=O)C(O)(c1ccccc1)C1CCCCC1 (stereo not given)
inactive: all assays above

C[C@]1(Cn2ccnn2)[C@H](C(=O)O)N2C(=O)C[C@H]2S1(=O)=O
inactive: all assays above

C[C@H](CCC(=O)O)[C@H]1CC[C@H]2[C@@H]3C(=O)C[C@@H]4CC(=O)CC[C@]4(C)[C@H]3CC(=O)[C@]12C
inactive: all assays above

CCCc1cc(C(N)=S)ccn1
inactive: all assays above

CN1[C@@H]2CC[C@H]1CC(NC(=O)n1c(=O)[nH]c3ccccc31)C2 (stereo not given in full)
inactive: all assays above

O=C1C(CCS(=O)c2ccccc2)C(=O)N(c2ccccc2)N1c1ccccc1 (stereo not given)
inactive: all assays above

CC(C)=CCOc1ccc(/C=C/C(=O)c2ccc(OCC=C(C)C)cc2OCC(=O)O)cc1
inactive: all assays above

CC(=C(CCOC(=O)C(C)C)SSC(CCOC(=O)C(C)C)=C(C)N(C=O)Cc1cnc(C)nc1N)N(C=O)Cc1cnc(C)nc1N
inactive: all assays above

Cc1ccc(C(C)OC(=O)C2(C)CCC(C(=O)O)C2(C)C)cc1 (stereo not given)
inactive: all assays above

CCN1CCN(c2cc(-c3ccc(F)cc3)c3c(n2)CCCCCC3)CC1
inactive: all assays above

COc1ccc2c(c1OC)C(=O)O[C@@H]2[C@H]1c2c(cc3c(c2OC)OCO3)CCN1C
inactive: all assays above

C[C@]12CCC(=O)C=C1CC[C@@H]1[C@@H]2[C@@H](O)C[C@@]2(C)[C@H]1CC[C@]2(O)C(=O)CO
inactive: all assays above

Cc1[nH]c(C)c(Cl)c(=O)c1Cl
inactive: all assays above

CCN(CC)C(=O)N1CCN(C)CC1
inactive: all assays above

Nc1c(CC(=O)O)cccc1C(=O)c1ccc(Br)cc1
inactive: all assays above

NS(=O)(=O)c1ccc(N2CCCCS2(=O)=O)cc1
inactive: all assays above

CCC1Nc2cc(Cl)c(S(N)(=O)=O)cc2S(=O)(=O)N1 (stereo not given)
inactive: all assays above

C#CCN(C)Cc1ccccc1
inactive: all assays above

Nc1ccc(N=Nc2ccccc2)c(N)n1
inactive: all assays above

Cc1cccc(N(C)C(=S)Oc2ccc3c(c2)CCC3)c1
inactive: all assays above

c1ccc(CN(CC2=NCCN2)c2ccccc2)cc1
inactive: all assays above

CCN[C@H]1C[C@H](C)S(=O)(=O)c2sc(S(N)(=O)=O)cc21
inactive: all assays above

CNC1CCCN(c2c(F)cc3c(=O)c(C(=O)O)cn(C4CC4)c3c2OC)C1 (stereo not given)
inactive: all assays above

CC(C)(Oc1ccc(CCNC(=O)c2ccc(Cl)cc2)cc1)C(=O)O
inactive: all assays above

CCOC(=O)NNc1nncc2ccccc12
inactive: all assays above

CCCn1cnc2c1c(=O)n(CCCCC(C)=O)c(=O)n2C
inactive: all assays above

CCOc1c(N2CCOCC2)cnn(C)c1=O
inactive: all assays above

Cc1[nH]c(=O)c(C#N)cc1-c1ccc2nccn2c1
inactive: all assays above

CCCOc1ccc(C(=O)OCCN(CC)CC)cc1N
inactive: all assays above
